Only some compounds are listed: those with a hit (about 1.2% of all), similar ones and a draw of the others.
GLS inh = inhibitors of human glutaminase (GLS). Potency, µM (highest dose often 45.5 µM), usual class: inhibitors. GLS enzymatic activity, qHTS titration. O94925. hit rate 0.21% among 410,000. AID 624170
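Human kidney-isoform GLS in 45 mM KH2PO4 pH 8.2, 0.02% Tween-20, with compound, started with 1mM L-Glutamine (added stock). Glutamate oxidase/HRP/Amplex red coupled fluorescence read at start and after 30 min at RT.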
mIDH1 inhibitor = blocks human mutant IDH1 R132H enzyme; IDH1-R132H enzyme, NADPH consumption, diaphorase/resazurin fluorescence; O75874; hit rate 0.093% among 390,000; Potency, µM (highest dose often 76.6 µM), hits mostly inhibitors; further: nearly all actives have a fitted effect of over 65% in size
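IDH1-R132H (0.5 ug/mL dispensed) in pH 7.5 Tris buffer was preincubated 30 min with compound, then given a substrate mix of 0.016 mM NADPH and 2 mM alpha-KG for 80 min at room temperature; remaining NADPH was read by diaphorase/resazurin fluorescence.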
TrxR1 substrate = is turned over as a substrate by rat TrxR1; O89049; purified TrxR1 substrate turnover, NADPH consumption readout; Potency, µM (doses to about 114 µM); hit rate 0.01% among 390,000; AID 588456; further: nearly all actives have a fitted effect of over 50% in size
Target sequence (O89049 whole entry, looked up): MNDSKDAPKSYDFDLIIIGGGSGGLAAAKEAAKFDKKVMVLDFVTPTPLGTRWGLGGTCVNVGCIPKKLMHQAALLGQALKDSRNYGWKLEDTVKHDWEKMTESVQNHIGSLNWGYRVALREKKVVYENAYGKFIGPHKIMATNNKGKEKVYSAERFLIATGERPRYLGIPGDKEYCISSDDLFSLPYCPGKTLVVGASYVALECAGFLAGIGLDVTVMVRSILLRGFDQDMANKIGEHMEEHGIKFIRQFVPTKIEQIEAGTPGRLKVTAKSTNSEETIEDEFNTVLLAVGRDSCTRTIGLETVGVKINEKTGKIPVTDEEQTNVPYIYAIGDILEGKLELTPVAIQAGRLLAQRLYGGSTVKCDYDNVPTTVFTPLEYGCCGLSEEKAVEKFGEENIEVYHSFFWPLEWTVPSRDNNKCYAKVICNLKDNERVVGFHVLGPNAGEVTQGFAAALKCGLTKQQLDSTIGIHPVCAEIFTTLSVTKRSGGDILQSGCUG
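Rat TrxR1, dispensed at 90 nM, was prereduced with 400 uM NADPH (final) for 5 min at ~22 deg C, then incubated with compound 15 min before 400 uM selenite. A first-read NADPH fluorescence drop versus no-compound background flagged substrates.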
rTrxR1 inhibitor = blocks rat thioredoxin reductase 1. hit rate 1% among 390,000. AID 588453. recombinant rTrxR1, NADPH fluorescence consumption, selenite substrate. O89049. Potency, µM (titrated, usually from 114 µM), usual class: inhibitors; further: nearly all actives have a fitted effect of over 65% in size
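Rat TrxR1 (90 nM in the dispensed reagent) was pre-reduced with 400 uM NADPH for 5 min at room temperature, then incubated with compound for 15 min. After 400 uM selenite was added, NADPH fluorescence (Ex 340/Em 450 nm) was followed for 8 min.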
IDH1 autofl = autofluorescence interference, mutant IDH1 hit counter-screen. shares compounds with mIDH1 inhibitor. Resorufin detection reagent fluorescence interference, cell-free. inhibition of signal, % at 51.2 µM. 750 tested, under 10 active
IDH1 WT = inhibits human wild-type IDH1, mutant selectivity check; hit rate 9% among 750; AID 623995; Potency, µM (series often up to 115 µM), actives largely listed as inhibitors; WT IDH1 enzyme, NADPH diaphorase/resazurin fluorescence; shares compounds with mIDH1 inhibitor; further: nearly all actives have a fitted effect of over 55% in size
IDH1 R132H conf = confirmation of human mutant IDH1 inhibitors; shares compounds with mIDH1 inhibitor; IDH1 R132H enzyme, NADPH diaphorase/resazurin fluorescence; Potency, µM (top dose mostly 76.6 µM), actives largely listed as inhibitors; hit rate 83% among 750; AID 624002; further: nearly all actives have a fitted effect of over 50% in size
Each line names hits and unclear results; the compound was inactive in the other large screens (follow-up assays come after a bar, where shown). The call rests on the fitted dose curve; in most records, active means well fitted curve in the direction sought with a large enough effect; inconclusive means small, poorly fitted or top-dose-only effect, or another doubt; inactive means no such curve, though single readings can be large; an effect the other way counts as inactive or inconclusive.

CCNc1ccc(Br)cc(C(=O)/C=C/c2ccc3c(c2)OCO3)c1=O	rTrxR1 inhibitor 7.9µM
CCOC(=O)c1c(C)[nH]c(C)c1S(=O)(=O)N1CCC(C(=O)NCc2cccc(OC)c2)CC1	none
N#C/C(=C\c1ccc(-c2ccc(C(=O)O)cc2)o1)C(=O)Nc1ccccc1C(=O)O	rTrxR1 inhibitor inconclusive
COc1cc2c(-c3ccc(O)cc3)nc3c(c(C)nn3-c3ccccc3)c2cc1OC	GLS inh inconclusive, mIDH1 inhibitor inconclusive | IDH1 autofl inactive | IDH1 WT inactive | IDH1 R132H conf 11µM
O=c1cc(/C=C/c2ccc([N+](=O)[O-])cc2)c2ccccc2[nH]1	none (no result: GLS inh, mIDH1 inhibitor)
COc1ccc(CCNC(=O)CCCCn2c(=O)c3ccccc3n(CC(=O)Nc3ccc(C)cc3C)c2=O)cc1OC	none
O=C(O)CCn1c(=O)n(CCC(=O)O)c(=O)n(CCC(=O)O)c1=O	mIDH1 inhibitor inconclusive | IDH1 autofl inactive | IDH1 WT inactive | IDH1 R132H conf inactive
CC(=O)/C=C/c1ccc2c(c1)S(=O)(=O)N(C1CCCC1)[C@H]2CC(C)=O	none (no result: GLS inh, mIDH1 inhibitor)
COc1cccc(Cn2c(=O)n(-c3cccc(Cl)c3)c(=O)c3c4c(sc32)CN(C(C)=O)CC4)c1	mIDH1 inhibitor inconclusive | IDH1 autofl inactive | IDH1 WT 14µM | IDH1 R132H conf 14µM
Cc1ccc(N(C(=O)Cc2c[nH]c3ccccc23)C(C(=O)NC2CCCCC2)c2ccco2)cc1 (stereo not drawn)	mIDH1 inhibitor inconclusive | IDH1 autofl inactive | IDH1 WT inactive | IDH1 R132H conf 6.3µM
Cc1ccc(C(C(=O)NC2CCCCC2)N(Cc2ccco2)C(=O)Cc2c[nH]c3ccccc23)o1 (stereo not drawn)	mIDH1 inhibitor inconclusive | IDH1 autofl inactive | IDH1 WT inactive | IDH1 R132H conf 10µM
Cc1c(-c2nc(-c3ccc4c(c3)OCO4)no2)nnn1-c1ccc(C(C)C)cc1	none
CC(=O)N1CCc2c(sc3c2c(=O)n(-c2ccccc2)c(=O)n3Cc2cccc(C(F)(F)F)c2)C1	mIDH1 inhibitor 22µM | IDH1 autofl inactive | IDH1 WT 7.9µM | IDH1 R132H conf 11µM
COc1cc(-c2csc(C)n2)ccc1O	none
O=C(CN1CCN(C(c2ccccc2)c2ccccc2)CC1)N1CCOCC1	none
Cc1cccc(N(C(=O)c2snc(C(N)=O)c2N)C(C(=O)NC2CCCC2)c2ccco2)c1 (stereo not drawn)	mIDH1 inhibitor inconclusive | IDH1 autofl inactive | IDH1 WT inactive | IDH1 R132H conf 35µM
COc1ccc([N+](=O)[O-])cc1NCC(=O)Nc1cc(S(=O)(=O)N2CCCCC2)ccc1C	none
Cn1cc(S(=O)(=O)c2ccccc2)c(=O)c2cc(F)c(N3CCCCCC3)cc21	mIDH1 inhibitor 40µM | IDH1 autofl inactive | IDH1 WT inactive | IDH1 R132H conf 14µM
CCn1c(=NC(=O)CCS(=O)(=O)c2ccccc2)sc2cccc(OC)c21	none
COc1cc(C2c3c(-c4ccc(C)cc4)n[nH]c3C(=O)N2c2ccc(F)cc2)ccc1O (stereo not drawn)	mIDH1 inhibitor inconclusive | IDH1 autofl inactive | IDH1 WT inactive | IDH1 R132H conf 25µM
S=C(Nc1cccnc1)Nc1cccc2cnccc12	none
CCCn1cc(S(=O)(=O)c2ccccc2)c(=O)c2cc(F)c(N3CCCCC3)cc21	none
Cc1cccn2c(=O)c3cc(C#N)c(=O)n(-c4nnc(SCc5ccc(F)cc5)s4)c3nc12	none (no result: mIDH1 inhibitor)
NC(=O)c1c(NC(=O)CSc2nnc(Cc3ccccc3)n2Cc2ccco2)sc2c1CCC2	rTrxR1 inhibitor inconclusive
CC(=O)C1=C(C)OC2(O)c3ccccc3C(=O)C12O (stereo not drawn)	none
Cc1ccc(CSc2cn(CC(=O)N3CCCCCC3)c3ccccc23)cc1	none
O=C(Nc1ccc2nc(-c3ccc(Br)o3)[nH]c2c1)c1ccco1	none
O=C(O)c1ccc(N2C(=O)c3[nH]nc(-c4ccccc4)c3C2c2cccc(F)c2)cc1 (stereo not drawn)	GLS inh inconclusive, mIDH1 inhibitor inconclusive | IDH1 autofl inactive | IDH1 WT inactive | IDH1 R132H conf 32µM
Cc1ccc2c(c1)c1c3n2CCN(C(=O)CN2CCN(C)CC2)C3CCC1 (stereo not drawn)	none
CCC(C)Nc1nc(N)c([N+](=O)[O-])c(Nc2cc(OC)ccc2OC)n1 (stereo not drawn)	mIDH1 inhibitor inconclusive | IDH1 autofl inactive | IDH1 WT inactive | IDH1 R132H conf 28µM
Cc1ccc(-c2n[nH]c3c2C(c2ccccc2Cl)N(c2ccc(C(=O)O)cc2)C3=O)cc1 (stereo not drawn)	GLS inh 7.1µM, mIDH1 inhibitor 11µM | IDH1 autofl inactive | IDH1 WT 35µM | IDH1 R132H conf 7.1µM
COc1ccc(CN2CCN(Cc3ccc(C)cc3)C(CCO)C2)cc1OC (stereo not drawn)	none
Cc1ccc(C)c(S(=O)(=O)c2cn(C)c3cc(N4CCCCC4C)c(F)cc3c2=O)c1 (stereo not drawn)	mIDH1 inhibitor inconclusive | IDH1 autofl inactive | IDH1 WT inactive | IDH1 R132H conf 16µM
O=P(CCCCCCCCCP(=O)(c1ccccc1)c1ccccc1)(c1ccccc1)c1ccccc1	mIDH1 inhibitor 33µM | IDH1 autofl inactive | IDH1 WT inactive | IDH1 R132H conf 22µM
COc1ccc(NC(=O)CSc2nnc(-c3ccco3)c(-c3ccco3)n2)cc1OC	rTrxR1 inhibitor inconclusive
Cc1ccc(Cn2c(/C=C/c3ccco3)nc3ccccc32)cc1	none
Oc1c(C(c2ccccc2)N2CCOCC2)ccc2ccccc12 (stereo not drawn)	GLS inh inconclusive, rTrxR1 inhibitor 3.16µM

Source: PubChem BioAssay (National Center for Advancing Translational Sciences (NCATS))
